Assay in all cases: NCI-60 one-dose screen, 48 h (100 = growth as untreated, 0 = no growth, -100 = all killed)
What all share (details): 10 µM unless noted

Assay [1] has as its system SR leukemia.
For assay [2], the system named is RPMI-8226 leukemia.
The subject of assay [3] is OVCAR-8 ovarian.
In assay [4] the test system is OVCAR-5 ovarian.
In assay [5] the test system is OVCAR-4 ovarian.
For assay [6], the system named is SK-OV-3 ovarian.
Assay [7] relates to IGROV1 ovarian.
The test system of assay [8] is OVCAR-3 ovarian.
In assay [9] the test system is HS 578T breast.
In assay [10] the test system is NCI/ADR-RES ovarian.
The test system of assay [11] is T-47D breast.
Assay [12] has as its system BT-549 breast.
Assay [13] concerns MDA-MB-435 melanoma.
In assay [14] the test system is SW-620 colon.
In assay [15] the test system is MCF7 breast.
In assay [16] the test system is HCT-116 colon.
The test system of assay [17] is HCC-2998 colon.
Assay [18] concerns KM12 colon.
Assay [19] concerns MOLT-4 leukemia.

Experimental findings from PubChem BioAssay (NCI) are described below.

The structures appear in SMILES notation. Several values for one entry are separate records, joined by “and”; a condition that tells them apart may be missing. Equal values may be shown once. About 83,000 compounds went through this panel and 20% of them were active in at least one assay; those are over-represented in the sample as a whole.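 In brief: 96-well plates, 48 h treatment, single concentration, percent growth endpoint.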 Values without a mark were called inactive. Activity calls are given as the source filed them. How the source made its calls: active means growth percent below 10; inactive means the rest.

With `CCCC1CCCCC12C(=O)NC(=O)NC2=O` (configuration not stated), the growth in assay [1] is 91.8%; in [2] it was 95.9%; in [3], 107% and 103%; in assay [4], 97.8% and 107%; in [5], 94.1% and 104%; in assay [6] it was 94.7% and 106%. The growth in assay [7] is 111%; in assay [8], 106% and 105%; in assay [9], 91.8% and 106%; in assay [10], 99.6% and 104%; in [11] it was 93.2% and 87.8%; in assay [12] it was 112% and 98.9%. In addition, the growth was 99.1% and 108% in assay [13]; 94.9% and 106% in [14]; 98.6% and 99.9% in [15]; 109% and 94.4% in assay [16]; 103% and 96.6% in assay [17]; 98.1% and 107% in assay [18].

As to `CCCC[C@H]1C(=O)O[C@H](C)[C@H](NC(=O)c2cccc(NC=O)c2O)C(=O)O[C@@H](C)[C@@H]1OC(=O)CC(C)C`, the growth in [19] is 31.1%; in assay [1], 49.4%; in [2] it was 18.2%; in [4] it was -27.7% (active); in assay [5] it was 40.9%; in [6] it was 68%. Also, the growth is 55.6% in assay [7]; 43.4% in assay [8]; 1.1% (active) in assay [10]; 27.9% in [11]; 140% in assay [12]; 39% in [13]. Also, the growth is 59% in assay [14]; 38.3% in assay [15]; 20.8% in [16]; 56.6% in [17]; 41.9% in assay [18].

Regarding `c1ccc(CCN2CCCCC2)nc1`, the growth in [19] is 92.9%; in assay [2], 94.3%; in [3], 108%; in assay [4], 98.6%; in assay [5] it was 99.3%; in assay [6], 99.2%. Moreover, the growth is 107% in assay [7]; 109% in [9]; 109% in assay [10]; 91.1% in [11]; 99.8% in assay [12]; 100% in [13]. The growth was 112% in assay [14]; 96.5% in assay [15]; 99.9% in assay [16]; 119% in assay [17]; 110% in [18].

For the molecule `C[C@]12CCC(=O)C[C@@H]1CC[C@@H]1[C@@H]2CC[C@]2(C)[C@@H](OC(=O)N(CCCl)N=O)CC[C@@H]12`, the growth in assay [19] is 13.3%; in assay [2], 17.4%; in [3] it was 27.8%; in assay [4], 42.6%; in assay [5] it was 72.6%; in [6] it was 16.1%. Moreover, the growth in assay [7] was -29.7% (active); in assay [8], 49.5%; in [9], 35.7%; in [10], 25%; in assay [11], 34%; in assay [12], 32.9%. Moreover, the growth in assay [13] was 25.9%; in assay [15] it was 47.7%; in assay [16], 25.9%; in assay [17], 44.6%; in assay [18], 3.72% (active).

As to `NC(=O)Oc1cc(OC(N)=O)cc(N(CCCl)CCCl)c1`, the growth is -17.1% (active) in assay [1]; 59.7% in [2]; 28.5% in assay [3]; 91.3% in assay [4]; 74.7% in assay [5]; 76% in [6]. Also, the growth is 91.2% in assay [7]; 82.8% in [8]; 107% in [9]; 54.9% in [10]; 53.6% in [11]; 68.2% in [12]. The growth in [13] was 65.2%; in assay [14], 60.8%; in [15], 31.8%; in assay [16], 61.9%; in assay [18], 82.3%.

In the case of `NC1CN2CCC1CC2` (configuration not stated), the growth in [19] was 97.8%; in assay [2] it was 96.4%; in assay [3], 97.8%; in assay [4] it was 95.5%; in [5], 106%; in assay [6], 97.4%. For the same molecule, the growth in assay [7] is 102%; in [8] it was 105%; in assay [9], 101%; in [10], 101%; in [11], 91%; in assay [12] it was 95%. Also, the growth in assay [13] is 104%; in [14], 99.7%; in assay [15] it was 90.5%; in [16] it was 109%; in assay [18], 115%.

Take `S=P(SP(=S)(c1ccccc1)c1ccccc1)(c1ccccc1)c1ccccc1`: the growth in [1] is 93.7%; in assay [2], 87.7%; in assay [3], 104%; in [4], 95.2%; in [5], 111%; in [6], 106%. In addition, the growth in assay [7] is 119%; in assay [8], 104%; in assay [9], 93.8%; in assay [10], 104%; in assay [11] it was 103%; in [12], 109%. The growth is 97.5% in [13]; 112% in assay [15]; 109% in assay [16]; 104% in assay [17]; 105% in assay [18].

Regarding `C[C@H](O)CCC(=O)c1ccoc1`, the growth is 98.2% in assay [19]; 97.8% in [2]; 97.7% in assay [3]; 106% in assay [4]; 113% in assay [6]; 113% in assay [7]. The growth in assay [8] is 109%; in assay [9], 97.1%; in [10] it was 102%; in assay [11] it was 108%; in assay [12] it was 118%; in [13] it was 112%. Further, the growth was 105% in assay [14]; 98.6% in [15]; 106% in assay [16]; 102% in [17]; 104% in [18].

Consider `COC1C(O)CC(OC2CC(Oc3cc4cc5c(c(O)c4c(O)c3C)C(=O)[C@@H](OC3CC(OC4CC(OC6CC(C)(O)C(OC(C)=O)C(C)O6)C(O)C(C)O4)C(O)C(C)O3)[C@H]([C@H](OC)C(=O)[C@@H](O)[C@@H](C)O)C5)OC(C)C2OC(C)=O)OC1C` (some centres not stated), for which the growth in assay [19] is 1.77% (active); in assay [1], 1.63% (active); in assay [2], -30.8% (active); in assay [4], -67% (active); in [5] it was 4.26% (active); in assay [6], 12.2%. The growth was -23.8% (active) in assay [7]; -9.73% (active) in assay [8]; -33.9% (active) in assay [10]; -7.93% (active) in assay [11]; -68.3% (active) in assay [12]; -100% (active) in [13]. Moreover, the growth in assay [15] is -18.4% (active); in [16], 0.84% (active); in assay [18] it was -34.6% (active).

On to `Cc1ccc(C(=O)O[C@H](C(=O)O)[C@H](OC(=O)c2ccc(C)cc2)C(=O)O)cc1`, for which the growth in assay [19] is 90.9%; in [2] it was 106%; in [3], 98.8%; in [4], 114%; in assay [5], 103%; in assay [6], 96.9%. Besides, the growth was 103% in assay [7]; 111% in assay [8]; 99.1% in assay [10]; 101% in assay [12]; 104% in [13]; 105% in [15]. Also, the growth in assay [16] is 103%; in [18], 112%.

Turning to `[N-]=[N+]=CC(=O)CCC(=O)C=[N+]=[N-]`, the growth in assay [19] was 87%; in assay [2] it was 119%; in assay [3] it was 98.9%; in assay [4], 107%; in assay [5], 108%; in assay [6] it was 109%. In addition, the growth in assay [7] was 49.2%; in [8], 103%; in [9], 95.3%; in [11], 106%; in assay [13], 113%; in [14] it was 94.1%. Moreover, the growth in assay [15] was 99.9%; in assay [16], 102%; in assay [17] it was 109%; in assay [18], 121%.

Take `Cc1c2ccncc2c(C)c2c1[nH]c1ccccc12`: the growth in assay [19] was -24.4% (active); in assay [1], -12.8% (active); in [3], -14.2% (active); in assay [4], -90.8% (active); in [5], -29.7% (active); in assay [6], -4.52% (active). Moreover, the growth in [7] is -66.2% (active); in assay [8], -86% (active); in [9] it was -47.3% (active); in assay [10] it was -46.9% (active); in [11], -56.1% (active); in [13], -89.6% (active). The growth in [14] was -64.1% (active); in assay [15], -15.9% (active); in assay [16], -57% (active); in assay [17] it was -96.8% (active); in assay [18] it was -69.3% (active).

As for `Nc1c(Cl)c(Cl)nc(C(=O)O)c1Cl`, the growth in assay [19] was 70.2%; in [2] it was 123%; in assay [3], 94.2%; in assay [4], 111%; in assay [5], 95.4%; in assay [6], 99.9%. The growth in assay [7] is 29.9%; in assay [9] it was 104%; in assay [11], 101%; in assay [13], 106%; in [14] it was 99.1%; in [15], 95.2%. In addition, the growth in assay [16] was 97.3%; in [17], 95.7%; in assay [18], 101%.

Consider `COc1c(O)cc2c(c1OC)-c1ccc(SC)c(=O)cc1C(NC(C)=O)CC2` (configuration not stated), for which the growth in assay [19] was 9.41% (active); in assay [1], 5.8% (active); in [2] it was 0.467% (active); in assay [4], 41.9%; in assay [5], 16.8%; in assay [6] it was 35.2%. Moreover, the growth is -44.2% (active) in [7]; -34.3% (active) in [8]; 16% in assay [9]; -1.28% (active) in [10]; 81.9% in [11]; -9.83% (active) in assay [12]. The growth in assay [13] is -47.2% (active); in assay [14], 22.9%; in [15], 13.3%; in [16] it was 4.98% (active); in [18], -41.1% (active).

Turning to `O=C(NC(Cl)=C(Cl)Cl)P(=O)(c1ccccc1)c1ccccc1`, the growth in assay [1] is 88.3%; in [2], 101%; in assay [3], 126%; in assay [4], 105%; in assay [5], 101%; in [6], 107%. Moreover, the growth in assay [7] is 95%; in assay [8], 115%; in assay [9] it was 113%; in assay [10] it was 107%; in [11], 105%; in [12] it was 109%. Besides, the growth in [13] was 92%; in assay [14], 112%; in assay [15], 97.3%; in assay [16], 106%; in [17], 114%; in [18], 106%.

`Cn1cc(C(=O)C[n+]2ccccc2)c2ccccc21`: the growth was 103% in assay [19]; 98.2% in assay [2]; 114% in assay [3]; 105% in assay [4]; 90.4% in assay [5]; 101% in assay [6]. In addition, the growth in [7] was 103%; in assay [8], 109%; in assay [9], 96.8%; in assay [10], 100%; in assay [11], 86.9%; in [12], 95.3%. In addition, the growth in assay [13] was 105%; in assay [14], 106%; in assay [15] it was 101%; in assay [16], 97.5%; in assay [17], 106%; in assay [18] it was 91.5%.
